Source: PubChem BioAssay
The list is not random: actives were taken first. Their share in the collection is about 0.9%.
APE1 inh: inhibitors of human APE1 endonuclease. Potency, µM (titrated, usually from 65.8 µM), actives largely listed as inhibitors. P27695. recombinant APE1, TAMRA/BHQ-2 abasic DNA cleavage fluorescence. 0.35% of 350,000 active. AID 2517; also: nearly all actives have a fitted effect of over 55% in size
Target sequence (P27695 whole entry, looked up): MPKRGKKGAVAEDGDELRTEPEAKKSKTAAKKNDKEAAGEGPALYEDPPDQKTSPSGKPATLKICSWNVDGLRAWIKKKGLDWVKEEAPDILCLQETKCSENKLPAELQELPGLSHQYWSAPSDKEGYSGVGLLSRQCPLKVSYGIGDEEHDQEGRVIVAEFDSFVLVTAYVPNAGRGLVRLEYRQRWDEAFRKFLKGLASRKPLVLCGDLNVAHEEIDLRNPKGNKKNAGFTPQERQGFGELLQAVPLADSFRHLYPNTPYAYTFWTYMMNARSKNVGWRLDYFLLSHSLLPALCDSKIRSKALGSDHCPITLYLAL
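0.75 nM APE1 + cpd, 15 min RT; start w/ 50 nM TAMRA/BHQ-2 THF-abasic dsDNA; kinetic fluor 525/598 nm ×3 reads @60 s; Δ(read3−read1); normalized to DMSO and NSC13755 control wells.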
RECQ1 inh-1: RECQ1 (human) helicase inhibition. RECQ1 DNA unwinding, red fluorescence kinetic read. Potency, µM (titrated, usually from 57.3 µM), usual class: inhibitors. 0.54% of 240,000 active; also: nearly all actives have a fitted effect of over 30% in size
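50 nM RECQ1T1 preincubated 15 min with compound in Tris pH 8.0 buffer with MgCl2, DTT, Tween-20 and 2.5 ug/ml poly(dI-dC); started with 200 nM TAMRA/BHQ-2 forked duplex and 2 mM ATP. Unwinding read as fluorescence (525/598 nm), two reads 2 h apart.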
RGS12 GoLoco inh: blocks human Gai1 binding to RGS12 GoLoco peptide, red readout | AID 880 | P63096 | Gai1:RGS12 GoLoco peptide FP, rhodamine, 10 min | 0.44% of 230,000 active | Potency, µM (doses to about 61.6 µM), usual class: inhibitors; active = well fitted inhibition curve with a large enough effect, not every such curve was filed as active; inactive = no such curve, though single readings can be large or run the other way; also: nearly all actives have a fitted effect of over 30% in size
TexasRed fluor: alters Texas Red total fluorescence, flagging assay interference; TRb/SRC2 Texas Red total fluorescence interference; Potency, µM (highest dose often 106 µM); 0.29% of 280,000 active; active = well fitted curve in either direction with a large enough effect; inconclusive = small, poorly fitted or top-dose-only effect
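Human TRb ligand-binding domain at 0.6 uM with 20 nM Texas Red SRC2 peptide in Tris buffer containing 1 uM T3 and 5% DMSO, incubated with compound 5 h at ambient temperature. Total fluorescence (555/632 nm) calculated as parallel + 2 × perpendicular.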
BLM inh: inhibitors of human Bloom syndrome helicase BLM | P54132 | recombinant BLM DNA unwinding, fluorescence dequenching | Potency, µM (titrated, usually from 56.1 µM), hits mostly inhibitors | 0.2% of 350,000 active | AID 2528; also: nearly all actives have a fitted effect of over 35% in size
TRb-SRC2 inh: inhibitors of human thyroid hormone receptor beta-SRC2 interaction; TRbeta-SRC2 peptide binding, fluorescence polarization; receptor liganded with 1 µM T3; 0.065% of 280,000 active; AID 1469; Potency, µM (titrated, usually from 106 µM), hits mostly inhibitors; also: nearly all actives have a fitted effect of over 50% in size
Target sequence (P10828 whole entry, looked up): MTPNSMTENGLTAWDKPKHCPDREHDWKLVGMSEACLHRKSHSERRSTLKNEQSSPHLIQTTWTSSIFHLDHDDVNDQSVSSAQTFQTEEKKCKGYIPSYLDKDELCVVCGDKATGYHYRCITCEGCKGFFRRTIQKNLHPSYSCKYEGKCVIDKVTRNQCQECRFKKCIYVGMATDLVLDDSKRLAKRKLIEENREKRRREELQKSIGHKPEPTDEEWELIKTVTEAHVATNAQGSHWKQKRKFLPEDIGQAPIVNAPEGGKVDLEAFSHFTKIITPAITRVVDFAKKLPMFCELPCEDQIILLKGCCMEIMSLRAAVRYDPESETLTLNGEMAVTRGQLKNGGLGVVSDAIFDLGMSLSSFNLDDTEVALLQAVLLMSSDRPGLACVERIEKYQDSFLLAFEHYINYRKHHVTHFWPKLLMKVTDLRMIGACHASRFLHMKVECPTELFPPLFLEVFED
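Human TRb ligand-binding domain (0.6 uM) is mixed with 20 nM Texas Red SRC2 peptide and 1 uM T3; after compound addition and 5 hr at ambient temperature, polarization is measured and normalized to unbound and bound controls.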
RECQ1 inh conf: confirmation of human RECQ1 helicase inhibitors | shares compounds with RECQ1 inh-1 | RECQ1 helicase DNA unwinding, fluorescence | Potency, µM (doses to about 229 µM), actives largely listed as inhibitors | 28% of 610 active | AID 2708; also: nearly all actives have a fitted effect of over 45% in size
ADP FP counter: displaces ADP in a fluorescence polarization counter-screen for RECQ1 hits. shares compounds with RECQ1 inh-1. 27% of 530 active. Potency, µM (titrated, usually from 228 µM), actives largely listed as inhibitors. ADP fluorescence polarization displacement counterscreen; also: nearly all actives have a fitted effect of over 45% in size
RECQ1 inh-2: RECQ1 helicase inhibition confirmed, round 2 | shares compounds with RECQ1 inh-1 | recombinant RECQ1 DNA unwinding, red fluorescence | Potency, µM (series often up to 119 µM), usual class: inhibitors | 15% of 1,100 active | AID 504841; also: nearly all actives have a fitted effect of over 50% in size
A number is an active result; i = inactive; ? = inconclusive; nt = no result given; ! = not confirmed by another sample; [ ] = another dose, or the depositor's remark. Unless noted, calls follow the shape of the dose curve; as a rule, active = well fitted curve in the direction sought with a large enough effect; inconclusive = small, poorly fitted or top-dose-only effect, or another doubt; inactive = no such curve, though single readings can be large; an effect the other way counts as inactive or inconclusive.

SMILES	APE1 inh	RECQ1 inh-1	RGS12 GoLoco inh	TexasRed fluor	BLM inh	TRb-SRC2 inh	RECQ1 inh-2	others
Cc1cc(N/N=C/c2ccccc2Br)nc2ccccc12	i	i	i	i	i	i	nt
COc1ccc(-c2cc(C(C)=O)c(C)n2CCC(=O)Nc2ccc(C(F)(F)F)cc2)cc1	nt	nt	nt	i	i	i	nt
C=C1CC[C@@H]2[C@](C)(CO)[C@H](O)CC[C@@]2(C)[C@@H]1C/C=C1/C(=O)OC[C@H]1O	i	nt	nt	nt	nt	nt	nt
COc1ccc2c(c1)CC(C(=O)NCc1ccc(F)cc1)CO2 (stereo unspecified)	nt	nt	nt	i	i	i	nt
COCCn1c(=NC(=O)c2ccc(S(=O)(=O)N3CCc4ccccc4C3)cc2)sc2cc(S(N)(=O)=O)ccc21	i	i	i	i	i	i	nt
C=CCn1c(=NC(=O)c2ccc(S(=O)(=O)N3CCc4ccccc4C3)cc2)sc2cc(S(N)(=O)=O)ccc21	i	i	i	i	i	i	nt	RECQ1 inh conf=i;ADP FP counter=i
COc1ccc(C(=O)NC2CCCCCC2)cc1S(=O)(=O)N1CCCc2ccccc21	i	i	i	i	i	i	nt
COc1ccc(-n2c(C)cc(C=O)c2C)cc1Cl	i	i	i	i	i	i	nt
COc1cc(-c2nnc(SCc3cc(=O)oc4cc(O)c(O)cc34)o2)cc(OC)c1OC	2µM	1.8µM	i	i	10µM	i	?	RECQ1 inh conf=3.5µM;ADP FP counter=126µM
CC(=O)NC1=NC(=O)/C(=C/c2cc(C)n(-c3ccc(NC(C)=O)cc3)c2C)S1	i	39.8µM	i	i	i	i	i
Cc1nn(CCc2nc(-c3ccco3)cs2)c2[nH]c(=O)cc(C(F)(F)F)c12	?	14.1µM	i	i	?	i	?	RECQ1 inh conf=?;ADP FP counter=?
O=C(/C=C/c1ccco1)Nc1sc2c(c1C(=O)O)CCC2	?	35.5µM	i	i	i	i	?
O=C(O)CC/C(=C\c1ccc(Cl)c([N+](=O)[O-])c1)c1nc2ccccc2s1	i	i	i	i	i	i	nt
Nc1c(N2CCCC2)cc(Cl)c2nonc12	?	?	nt	i	?	?	?
CCOc1ccc(Cn2c(CNS(=O)(=O)c3ccc(Cl)s3)nc3cccnc32)cc1	nt	nt	nt	i	i	i	nt
CC(C)(C)[C@H](O)[C@H](Cc1ccc(Cl)cc1)n1cncn1	nt	nt	nt	i	nt	i	nt
Nc1nnc(-c2ccc3ccccc3c2)o1	i	nt	nt	nt	nt	nt	nt
O=C(Nc1cccc(C(=O)OCc2cc(=O)n3c4c(sc3n2)CCCC4)c1)c1ccc(Cl)cc1	nt	nt	nt	i	i	i	nt
COC(=O)C1=C(C(=O)OC)[C@@H]2N(Cc3ccccc3)c3ccccc3[C@@]23C[C@@H](C(=O)OC)N=C3N1	i[12.4 µM]	?	i[14.2 µM]	i[11.2 µM]	i[12.4 µM]	i[11.2 µM]	i
COc1ccccc1CN1C(=O)c2cccc3cccc(c23)C1=O	i	25.1µM	i	i	i	i	i
O=C(CSc1nnc(-c2cccc(S(=O)(=O)N3CCCC3)c2)n1-c1ccccc1)Nc1ccc(F)cc1	i	nt	nt	nt	nt	nt	nt
O=C(CCc1nc2ccccc2s1)NC1CCOC1=O (stereo unspecified)	i	?	i	i	i	i	?
CC(=O)c1cccc(S(=O)(=O)NCCc2csc3nc(-c4ccc(F)cc4)nn23)c1	nt	nt	nt	i	i	i	nt
COCCCNC(=O)c1ccc2c3c(onc13)-c1ccccc1C2=O	?	13µM	20µM	i	i	i	50µM
O=C(O)CCC(NC(=O)C1CCCN1C(=O)OCc1ccccc1)C(=O)O (stereo unspecified)	i	i	i	i	i	i	nt	RECQ1 inh conf=i;ADP FP counter=?
SMILES	APE1 inh	RECQ1 inh-1	RGS12 GoLoco inh	TexasRed fluor	BLM inh	TRb-SRC2 inh	RECQ1 inh-2	others
O=C(Nc1ccc(-c2nc3ccc(NC(=O)c4cccs4)cc3[nH]2)cc1)c1cccs1	?	?	i	i	i	i	?
CCOc1ccc(S(=O)(=O)Nc2cccc(-c3ccc(N4CCC(C)CC4)nn3)c2)cc1	nt	nt	nt	i	i	i	nt
COc1ccc(C(=O)Cn2c3ccccc3n3nc(CCC(=O)O)c(=O)nc23)cc1OC	i	i	i	i	i	i	nt	RECQ1 inh conf=i;ADP FP counter=?
CCCCCc1c2c(cc(O)c1C(=O)O)OC(=O)c1cc(C(=O)CCCC)c(OC)cc1O2	?	12.6µM	i	i	i	i	?
Cc1nc2ccccc2oc1=O	i	i	i	i	i	i	nt
CC1=Nc2ccccc2N=C(NC(=O)CSc2nnnn2-c2ccccc2)C1c1ccccc1 (stereo unspecified)	i	i	i	i	i	i	nt	RECQ1 inh conf=i;ADP FP counter=i
N#CC1=C(N)n2c(s/c(=C\c3ccco3)c2=O)=C(C#N)C1c1ccco1 (stereo unspecified)	7.08µM	8.91µM	i	?	i	i	i
Cc1cc(N/N=C(/CCC(=O)O)C(=O)O)nc2ccccc12	?	i	i	i	i	i	nt	RECQ1 inh conf=i;ADP FP counter=i
Cc1[nH][nH]c(=O)c1C(c1ccc(-c2ccc(Cl)c(Cl)c2)o1)c1c(C)[nH][nH]c1=O	?	?	i	i	i	14.1µM	?
CCCCn1c(CNC(=O)c2ccc(OC)cc2)nnc1SCC(=O)Nc1ccccc1	nt	nt	nt	i	i	i	nt
COC/C=C/C1=CC2=CC(=O)C(C)(OC(=O)c3cccs3)C(=O)C2=CO1 (stereo unspecified)	i	i	i	i	i	i	nt
O=C(CSCc1ccccc1Cl)N1CCN(c2ccc(F)cc2)CC1	nt	nt	nt	i	i	i	nt
COC(=O)C1=C(C)N(C)C(=S)N(C)C1c1cccc(Br)c1 (stereo unspecified)	i	?	i	i	i	i	i
CC(=O)n1cc([C@H]2C=C(C(=O)Nc3ccccc3)O[C@@H](OCc3ccc(CO)cc3)C2)c2ccccc21	i	0.355µM	i	i	i	i	nt	RECQ1 inh conf=i;ADP FP counter=i
COc1ccc(-c2csc(NC(=O)c3ccc(S(=O)(=O)N4CCc5ccccc5C4)cc3)n2)c(OC)c1	i	i	i	i	i	i	nt	RECQ1 inh conf=i;ADP FP counter=i
Cc1ccccc1N=C/C=C1\N(C)c2ccccc2C1(C)C	?	?	i	45µM[fluorescent]	i	?	i
O=C(O)C/C(=C\c1ccc(N2CCOCC2)c([N+](=O)[O-])c1)c1nc2ccccc2s1	i	i	i	i	i	i	nt	RECQ1 inh conf=112µM;ADP FP counter=?
O=C(O)C1Cc2ccccc2CN1C(=O)CSc1nnc2ccccn12 (stereo unspecified)	i	i	i	i	i	i	nt	RECQ1 inh conf=i;ADP FP counter=?
